Experimental data as given in PubChem BioAssay AID651812 (National Center for Advancing Translational Sciences (NCATS), 2012).
Among all 2,100 compounds or so, about 650 (31%) were called active. About 16% were inconclusive and are not listed. Calls come from the whole dose curve; as a rule, active = well fitted inhibition curve with a large enough effect; inconclusive = small, poorly fitted or top-dose-only effect; inactive = flat fitted curve, though single readings scatter. Some of the results follow.

Test: qHTS for inhibitors of Vif-A3G interactions: Cherry picks; note: nearly all actives have a fitted effect of over 80% in size; for activity, negative = fluorescence increase: % of control where 0% means no effect
Conditions: HeLa A3G-eYFP + Vif (tagged APOBEC3G with the HIV-1 protein that degrades it), 24 h; Potency: eYFP fluorescence increase; series mostly up to 36.9 µM; activity, negative = fluorescence increase: at the top concentration
From the text: The recent discovery and characterization of host restriction factors, which provide a potent defense to invading retroviruses, has provided new targets for antiviral drug development. APOBEC3G (A3G) and APOBEC3F (A3F) are potent cytidine deaminases that block HIV-1 replication; HIV-1 expresses the Vif protein, which counteracts A3G and A3F by binding to them and inducing their proteasomal degradation. The Vif-A3G and Vif-A3F interactions provide two potential targets for development of small molecules which can interfere with the ability of Vif to degrade A3G or A3F. […] To identify inhibitors that can interfere with Vif mediated degradation of A3G and A3F, we have developed Hela cell lines that stably express A3G or A3F tagged with eYFP at the C-terminal end (A3G-eYFP or A3F-eYFP, respectively) and Vif. In the absence of an inhibitor, Vif induces degradation of A3G-eYFP and A3F-eYFP, and the cells are not fluorescent. In the presence of an inhibitor, it is expected that Vif will be unable to degrade A3G-eYFP and/or A3F-eYFP, resulting in an increase in yellow fluorescence. In this assay, Vif A3G was screened against the cherry picks ordered from the MLSMR. NIH Chemical Genomics Center [NCGC] NIH Molecular Libraries Probe Centers Network [MLPCN] MLPCN Grant: MH093245 Assay Submitter (PI): Vinay Pathak, National Cancer Institute
A3G-Vif cells were harvested from T225 flask and resuspended in phenol free OPTI-MEM medium with 5% FBS. Then 5 uL of 140,000 cells/mL resuspended cells was dispensed into each well of low base Aurora COC 1,536-well plates (black walled, clear bottom) using a Multidrop Combi dispenser. After overnight culture at 37 deg C with 5% CO2, a total of 23 nL of compounds at 5 selected concentrations from the NPC or positive control (2 mM stock of MG132) in DMSO was transferred to each well of the assay plate using a pintool (Kalypsys, San Diego, CA), and the plates were further incubated at 37 deg C with 5% CO2 for 24 hours. After that, the plates were measured on Acumen Explorer (TTP Lab Tech). The fluorescence was detected by 488 nm/Ex and […].
Potency is the fitted concentration of half-maximal effect.

Structure (SMILES)	activity, negative = fluorescence increase	Potency
N#Cc1c(NC(=O)c2ccc([N+](=O)[O-])o2)sc2c1CCC2	0.738% (inactive)	–
CCN1/C(=C/c2ccc3ccccc3[n+]2CC)C=Cc2ccccc21	–	9.2 µM (active)
Cc1c(/C=N\NC(=O)c2cc3ccccc3o2)c2ccccc2n1C	-6.08% (inactive)	–
O=C(NC(=S)Nc1ccc(N2CCCCC2)c(Cl)c1)c1ccc2c(c1)OCCO2	-0.693% [at 46.1 µM] (inactive)	–
CC(=O)c1cc(NC(=O)c2ccc(C)cc2)c(=O)oc1/C=C/N(C)C	–	16.4 µM (active)
COc1ccc(O)c(C(=O)c2coc(=N)c(C(=O)Nc3ccc(SC(F)F)cc3)c2)c1	–	23.1 µM (active)
Cc1[nH]c2ccccc2c1/C=N/Nc1ccc([N+](=O)[O-])cc1	–	13 µM (active)
COc1cc(/C=C(\C#N)c2nc3ccccc3[nH]2)ccc1O	–	5.8 µM (active)
COC(=O)c1sccc1S(=O)(=O)N(CC(=O)Nc1cc(F)ccc1F)c1ccc(C)c(C)c1	2% [at 46.1 µM] (inactive)	–
COc1ccc2nc(N3C(=O)/C(=C/c4ccccc4)NC3=S)sc2c1	–	3.66 µM (active)
COc1ccc(S(=O)(=O)Nc2cccc(-c3ccc4nncn4n3)c2)cc1	-5.05% (inactive)	–
CNc1cncc(-c2cc(C)c(O)c(C)c2)n1	-3.27% (inactive)	–
COc1cc2c(cc1OC)CN(C(=O)c1ccc3nc[nH]c3c1)CC2	-3.55% (inactive)	–
CN(CC(=O)Nc1ccc(Cl)c(C(F)(F)F)c1)C(=O)c1ccc(S(=O)(=O)N2CCOCC2)cc1	-0.993% (inactive)	–
CCc1cc(/C=C/c2ccnc3ccccc23)ccc1N(C)C	–	18.4 µM (active)
CC12CC3CC(C)(C1)CC(C(=O)NC(=S)N1CCOCC1)(C3)C2	-2.7% (inactive)	–
N#C/C(=C\c1ccc(N2CCOCC2)o1)C(=O)NCCc1ccccc1	–	23.1 µM (active)
CN1C2=CC=CC=CC2=[N+](C)C12C([N+](=O)[O-])=CC(=[N+]([O-])[O-])C=C2[N+](=O)[O-] (configuration not stated)	-22.7% (inactive)	–
NC(=S)N/N=C/c1ccccc1OC(=O)/C=C/c1ccccc1	1.01% [at 46.1 µM] (inactive)	–
COc1cc(C(=O)c2ccc3c(c2)OCO3)cc(OC)c1OC	-6.58% (inactive)	–
O=C(c1[nH]c(C(F)(F)F)nc1-c1ccccc1)N1CCN(c2cccc(C(F)(F)F)n2)CC1	-6.94% (inactive)	–

Structure (SMILES)	activity, negative = fluorescence increase	Potency
CC(/C=N/NC(=O)c1cccc(F)c1)=C\c1ccccc1	-11.1% (inactive)	–
CCN1CCc2c(sc(NC(=O)c3ccc(S(=O)(=O)N(CC)c4ccccc4)cc3)c2C(N)=O)C1	–	17.7 µM (active)
COc1ccc(-c2nc3cnccn3c2NC2CCCCC2)cc1-c1cccc(Cl)c1	-13.1% [at 46.1 µM] (inactive)	–
COc1cc(C(=O)OCC(=O)Nc2ccc(N3CCOCC3)cc2)ccc1OCC(C)C	0.73% (inactive)	–
Cc1cnc(NC(=O)CC(C)c2ccccc2)s1 (configuration not stated)	2.19% (inactive)	–
Cn1c(N)c(-c2ccccc2)c2ccc([N+](=O)[O-])cc2c1=O	–	15.8 µM (active)
COc1ccc(NC(=O)C2Cc3c(-c4cccc(C(C)=O)c4)ccnc3O2)cn1 (configuration not stated)	0.238% (inactive)	–
CCCCn1c(N)c(N(CCC(C)C)C(=O)c2ccc([N+](=O)[O-])o2)c(=O)[nH]c1=O	1.21% [at 46.1 µM] (inactive)	–
CCc1ccc(NC(=O)c2sc3nc(C)c(C(=O)Nc4ccc(C)cc4C)c(-c4ccco4)c3c2N)cc1	–	23.1 µM (active)
COc1ccccc1Nc1nnc(SCC2CCCCO2)s1 (configuration not stated)	-0.68% (inactive)	–
Cc1ccc(/C=N/NC(=O)c2nc3nc(C)cc(C)n3n2)cc1	11.1% [at 46.1 µM] (inactive)	–
COc1ccc(/C=N/NC(=O)c2cccnc2)cc1COc1ccc(NC(C)=O)cc1	-13.1% (inactive)	–
Cc1ccc(NC(=O)/C(C#N)=C\c2ccc(-c3ccc(Cl)cc3)o2)c(C)c1	–	7.31 µM (active)
CC(C)(C)C(=O)/C(=C/c1ccc(Cl)cc1)n1cncn1	1.11% (inactive)	–
O=C(CCc1ccccc1)Nc1ccc(Cl)cn1	-19.7% (inactive)	–
C(=C/c1nccc2c1[nH]c1ccccc12)/c1ccc2c(c1)OCO2	-7.14% (inactive)	–
Cc1ccc(C(=O)NN(C)c2nc3ccccc3nc2C(F)(F)F)cc1	0.321% (inactive)	–
CCN1C/C(=C/c2cccc([N+](=O)[O-])c2)C(=O)/C(=C/c2cccc([N+](=O)[O-])c2)C1	-1.75% (inactive)	–
CNc1ccc(/C=C/c2ccnc3ccccc23)cc1	–	18.4 µM (active)
CCn1c(O)c(/C=N/N=C/c2ccc(OC)cc2)c2cc(C3=NNC(=O)CC3)ccc21	–	5.8 µM (active)
O=C(CSc1n[nH]c(-c2ccccn2)n1)Nc1ccc(Cl)cc1	3.07% [at 46.1 µM] (inactive)	–

Structure (SMILES)	activity, negative = fluorescence increase	Potency
FC(F)(Cl)c1nnc2ccc(Cl)nn12	-7.87% (inactive)	–
COc1ccc2c(Cl)c(C(=O)N/N=C3\CCCC(=O)C3)sc2c1	–	17.7 µM (active)
N#CC(=Cc1ccccn1)c1nc(-c2ccc(Cl)cc2)cs1	–	6.27 µM (active)
CS(=O)(=O)N(CC(=O)N1CCN(Cc2ccccc2)CC1)c1ccccc1F	1.65% [at 46.1 µM] (inactive)	–
O=c1c2ccccc2sc2ccc(NCCCN3CCOCC3)cc12	–	18.4 µM (active)
COc1ccc(-c2cnc3c(c2)CCC3(C#N)C#N)cc1	-12.3% (inactive)	–
COCCN1C(=O)/C(=C/c2ccc(N3CCCC3)cc2C)SC1=S	–	2.59 µM (active)
CC1CCCCC1NC(=O)/C(C#N)=C/C=C/c1ccccc1[N+](=O)[O-] (configuration not stated)	-0.675% (inactive)	–
O=C(OC12CC3CC(CC(C3)C1)C2)c1ccc(NCc2cc(O)ccc2O)cc1	1.32% [at 46.1 µM] (inactive)	–
Cc1cccc(N2CCN(Cc3cn(C)nc3-c3ccccc3F)CC2)n1	-2.89% (inactive)	–
Cc1cc(C)nc(Nc2nc(C(N)Cc3ccccc3)cs2)n1 (configuration not stated)	-0.643% (inactive)	–
COC(=O)c1ccccc1NC(=O)C1CC(=O)N(c2ccc(OC)cc2)C1 (configuration not stated)	-1.16% (inactive)	–
COc1ccc(-c2[nH]ncc2N=Nc2ccccc2)cc1	-0.14% (inactive)	–
COc1ccccc1NC1=NC(c2ccc(Cl)cc2)N=C(N)N1 (configuration not stated)	-5.12% (inactive)	–
COc1cc(Nc2nc3ccccc3n3nnnc23)cc(OC)c1OC	–	20.6 µM (active)
CCOC(=O)c1c(-c2ccc(C)cc2)csc1NC(=O)/C(C#N)=C/c1ccc(O)c(OC)c1	-17.2% (inactive)	–
Cc1ccc2[nH]cc(/C=C/c3cc[n+](C)cc3)c2c1	–	4.44 µM (active)
COc1cccc(C(=O)Nc2sc3c(c2C#N)CCN(C(C)=O)C3)c1	-8.68% (inactive)	–
Fc1cccc(Cc2c(-c3ccco3)nc3ccc(Br)cn23)c1	-9.28% (inactive)	–
C=C1C(=O)O[C@@H]2[C@H]1[C@@H](OC(=O)/C(C)=C/C)C/C(C)=C\C(=O)/C=C(\C)[C@@H]2O	-0.207% (inactive)	–
